# Screening data deposited in PubChem BioAssay by National Center for Advancing Translational Sciences (NCATS).
# DRD3 antagonist: D3 dopamine receptor (human) antagonism | D3R cells, DiscoveRx beta-arrestin luminescence, antagonist mode; hits give low values | max response, negative = inhibition, % | actives 2.5% (n = 360,000) | P35462; in the data active = max response below about -50%; inconclusive = no clear call, values can overlap the other calls; note: % is set by controls: 0 for no effect and ±100 for the full control effect
# Target sequence (P35462 whole entry, looked up): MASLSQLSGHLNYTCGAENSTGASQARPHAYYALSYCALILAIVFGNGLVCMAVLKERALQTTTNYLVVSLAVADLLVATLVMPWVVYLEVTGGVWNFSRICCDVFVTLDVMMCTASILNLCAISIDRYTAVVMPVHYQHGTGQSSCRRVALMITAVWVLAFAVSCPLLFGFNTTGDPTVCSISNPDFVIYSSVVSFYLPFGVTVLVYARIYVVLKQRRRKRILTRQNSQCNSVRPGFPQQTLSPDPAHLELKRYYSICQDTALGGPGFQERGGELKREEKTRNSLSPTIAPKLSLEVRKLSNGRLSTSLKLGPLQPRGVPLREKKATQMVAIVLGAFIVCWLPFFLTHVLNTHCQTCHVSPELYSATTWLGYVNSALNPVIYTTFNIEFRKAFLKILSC
#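 Cells expressing the human receptor were seeded at 1500 cells/well, incubated overnight at 37 degrees C in 5% CO2, then exposed to library compounds with dopamine controls for 90 minutes at 37 degrees C before luminescent detection.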
# D1 antag: human D1 dopamine receptor antagonism; AID 504652; activity change, negative = inhibition, % at 10 µM; actives 3.2% (n = 360,000); HEK293 TREx D1 cells, calcium flux, dopamine EC80; hits give low values; P21728; in the data active = activity change below about -30%; note: % is set by controls: 0 for no effect and ±100 for the full control effect
#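 Tetracycline-induced HEK293 Trex D1 cells, force-coupled to calcium, dye-loaded; compounds added and read 180 s, then EC80 dopamine added and calcium flux tracked kinetically another 180 s.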
# DRD3 agonist: activates the human D3 dopamine receptor; max activation, %; actives 0.58% (n = 410,000); AID 652048; D3R DiscoveRx beta-arrestin cells, luminescence, 90 min; P35462; in the data active = max activation above about 30%; note: 0% is about no effect
#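 Cells at 1500/well, incubated overnight, then treated with pinned compounds (dopamine as control) for 90 min at 37 degrees C. DiscoveRx reagent added for 30 - 60 minutes at room temperature; luminescence read.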
# D1 PAM: human D1 dopamine receptor positive modulation; P21728; HEK293 TREx D1 cells, calcium flux, dopamine EC20 potentiation; potentiation, % at 10 µM; actives 0.036% (n = 360,000); AID 504651; in the data active = potentiation above about 30%; note: 0% is about no effect
# D1 ag: agonists of human D1 dopamine receptor | P21728 | activation, % at 2 µM | actives 1% (n = 360,000) | HEK293 T-REx D1 cells, calcium flux, agonist mode | AID 504660; in the data active = activation above about 30%; note: 0% is about no effect
#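 Inducible HEK293 T-REx D1 cells, force-coupled to calcium signalling, were plated at 4000 cells/well with tetracycline and held overnight at 30 C. After no-wash calcium dye loading, compound-evoked calcium rise over 180 s flagged agonists.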
# * = called active by the depositor; ? = inconclusive; . = no result given; ! = a repeat was not active. Only some compounds are listed: those with a hit (about 6% of all), similar ones and a draw of the others.
SMILES,DRD3 antagonist,D1 antag,DRD3 agonist,D1 PAM,D1 ag
Cc1cc2nc(CSc3ccccc3)cc(=O)n2[nH]1,-7,-33*,3,2,2
O=C(NCc1cccc(Cl)c1)C(=O)Nc1ccc2nc3n(c(=O)c2c1)CCCCC3,.,5,4,-4,4
CC(C)(C)OC(=O)NCCCCCc1nnc(SCC(N)=O)o1,-12,-39*,0,-5,1
CCOCC(=O)Nc1cc(C(=O)OC)ccc1C(=O)OC,?,-19,0,-10,0
OC1(c2ccc(Br)cc2)CCN(Cc2cccc(Br)c2)CC1,-106*,-3,-17,-6,6
Cc1ccc(OCC(=O)Nc2ccc(N3CCCC3)cc2)cc1C,-9,8,-4,-10,0
COc1ccc(CNC(=O)C2CCC(=O)N(CCCN3CCCC3=O)C2)c(OC)c1 (stereo not drawn),19,4,33*,-4,2
CC(=O)Nc1ccc2c(c1)CN(c1cc(C)ccc1C)CO2,-16,-37*,-4,-2,9
Cc1ccc(C)c(CN2C(=O)N(c3cc(Cl)ccc3C)S(=O)(=O)c3ccccc32)c1,.,-12,3,-3,1
COc1ccc(N=Cc2oc3ccc4ccccc4c3c2O)cc1,2,-4,8,0,78*
COCCNC(=O)C1(C)CCCN(Cc2csc(-c3ccc(Cl)cc3)n2)C1 (stereo not drawn),0,.,-4,.,.
Cc1c(NS(=O)(=O)c2cccs2)cccc1-c1nc2cccnc2s1,-4,4,5,-2,3
COc1ccc(Cc2nnc(NC(=O)Nc3ccc(C)cc3)s2)cc1OC,7,1,5,3,1
O=C(Cn1cc(C(=O)c2cccs2)c2ccccc21)Nc1ccc(Br)cc1,.,-11,-13,-10,1
N#Cc1ccc(NC(=O)CN2CCN(c3ccccn3)CC2)cc1,12,10,49*,-1,5
COc1ccc(C2=NN(C(C)=O)C(c3cn(-c4ccccc4)nc3-c3cccs3)C2)cc1 (stereo not drawn),.,12,-1,-2,1
COC(=O)Cn1nc(-c2ccc(C)cc2)c2ccccc2c1=O,-18,-75*,-7,-8,1
CC(=O)Nc1ccc(Nc2nc3c(S(=O)(=O)c4cccc(Cl)c4)nnn3c3ccsc23)cc1,.,6,1,-1,1
CC(=O)/C(C(=N)N1CCN(Cc2ccccc2)CC1)=C(\C)O,-54*,-2,-19,5,4
Cn1c(=NC(=O)c2ccc(F)cc2)sc2cc(Br)ccc21,.,1,-15,6,3
CCC(=O)N1CCN(c2ccc(NC(=O)COc3ccccc3Cl)cc2)CC1,7,-4,24,-3,9
COC(=O)c1ccc(NC(=O)CC2C(=O)N(c3cccc(C)c3)C(=O)N2Cc2ccco2)cc1 (stereo not drawn),.,-12,14,-2,2
CO/N=C/c1ccc(N2CCN(C(=O)c3cccc(C(F)(F)F)c3)CC2)c([N+](=O)[O-])c1,45,-12,52*,-2,10
CCOc1ccc(NC(=O)C(Cc2ccccc2)NS(=O)(=O)c2ccc3c(c2)oc(=O)n3C)cc1 (stereo not drawn),.,-20,0,-1,5
CCN1C(=NCCc2ccc(Br)cc2)N[C@@H](c2ccccc2)[C@H](C(=O)OC)[C@H]1C,-88*,-3,-50,-6,7
SMILES,DRD3 antagonist,D1 antag,DRD3 agonist,D1 PAM,D1 ag
Cc1cc(=O)oc2cc(OCC(=O)NC(Cc3c[nH]c4ccc(O)cc34)C(=O)O)c(Cl)cc12 (stereo not drawn),12,-13,31*,0,1
COc1ccc(CN(C)CCc2ccccn2)cc1OC,-76*,5,-4,-1,-3
O=C(Nc1ccc(Br)cc1)c1ccc(N2C(=O)C3CCCCC3C2=O)cc1 (stereo not drawn),-9,-37*,0,-6,4
Cc1cc(C)cc(NC(=O)COCc2cc(-c3ccc4c(c3)OCO4)on2)c1,.,4,4,-4,11
CCNC(=S)NS(=O)(=O)c1ccccc1,-58*,-3,1,-3,2
Oc1c(C=Nc2cccc3cccnc23)sc2ccccc12,.,-24,.,0,158*
Oc1ccccc1OCc1nc2ccccc2s1,6,-31*,-2,-6,-1
N#Cc1ccccc1Cn1c(=O)n(Cc2ccc(C(=O)NC3CCN(Cc4ccccc4)CC3)cc2)c(=O)c2ccccc21,.,-2,-10,0,-1
CCCc1nc2c3ccccc3ccn2c1Cc1cccc(F)c1,-90*,.,-5,.,.
Cc1cnc(C)c(Nc2nc(C(N)Cc3ccc(Cl)cc3)cs2)n1 (stereo not drawn),11,.,2,.,.
Nc1c(CO)nnn1-c1ccccc1,-54*,2,-19,-3,8
OC[C@H]1O[C@@H](O[C@H]2[C@H](O)[C@@H](O)[C@H](O)O[C@@H]2CO)[C@H](O)[C@@H](O)[C@@H]1O,.,.,8,.,.
Cc1cc(S(=O)(=O)c2ccc([N+](=O)[O-])cn2)ccc1Br,-73*,.,-47,.,.
COc1ccc(NC(=S)NC(NC(=O)C(C)C)C(Cl)(Cl)Cl)c([N+](=O)[O-])c1 (stereo not drawn),-69*,-1,-1,0,7
CCN(CCCNC(=O)CN1N=C(c2ccc(C)cc2)CCC1=O)c1ccccc1,.,-10,-28,1,1
CCCCC/C=C/C1=CC(=O)C[C@H](c2ccc3c(c2)OCO3)C1,-1,.,51*,2,2
CN1CCN(C(=O)c2cc(Cl)ccc2NC(=O)c2ccc(Cl)cc2Cl)CC1,4,-31*,2,-6,0
CCN(CC)S(=O)(=O)c1cccc(-c2n[nH]c(=S)n2/N=C/c2ccc(Br)cc2)c1,-54*,-6,-5,-3,-1
Cc1cc(Br)ccc1SCC(=O)OCC(=O)N1CCN(C(=O)c2ccco2)CC1,-8,-1,4,-4,34*
CCN(CC)S(=O)(=O)c1ccc(N2CCN(S(=O)(=O)c3ccccc3)CC2)nc1,-24,3,-6,-5,2
O=C1C2CC3CC1CC(O)(C3)C2,.,.,4,.,.
CC1=C(C(=O)Nc2ccccc2)C(c2cccs2)n2nc(SCc3ccccc3)nc2N1 (stereo not drawn),.,0,-11,1,1
COc1ccc(N=Cc2ccccc2O)cc1,-18,.,-13,.,.
